The sample as a whole holds a higher share of hits than the screen did.
Tgondii IFNg: T. gondii growth inhibition under IFN-gamma | Toxoplasma gondii growth in IFN-gamma-treated host cells; active compounds read low | activity change, negative = inhibition, % (concentration not given with the values) | 69,000 tested, 3.8% active | AID 1259416; in the data active = activity change below about -70%, passing the limit was not always enough;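 also: host cells are HeLa cells infected with Toxoplasma gondii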
Numbers without * were called inactive; i = inactive; ! = not active in a repeat.

SMILES	Tgondii IFNg
O=C(O)CC(=O)C(=O)O	25
Cc1ccc(-c2nc(CSc3nc4c(=O)[nH]cnc4n3-c3ccc(C)cc3)c(C)o2)cc1	-95*
CNC(=O)[C@@]12CCC3(CCN(C(C)=O)CC3)[C@H]1CN(S(C)(=O)=O)C2	6
CCn1nc(C)cc1-c1nnc(SCc2ccc(C(F)(F)F)cc2)o1	-22
O=C(NC(=O)c1csnn1)Nc1cc(C(F)(F)F)cc(C(F)(F)F)c1	-101*
N#C[C@@H]1[C@@H](c2ccccc2)[C@H](CO)N1C(=O)c1ccc2c(c1)OCO2	1
CCCS(=O)(=O)N1CC[C@@H]2[C@@H](CO[C@H]2CNc2ncccn2)C1	-39
Cc1ccc(Nc2nc(C(=O)NCCN3CCCC3)nc3ccccc23)cc1	26
Cc1ccc(NC(=O)c2c(O)c3ccccc3n(-c3ccccc3)c2=O)c(C)c1	-11
CN1CCC2(N3CCOCC3)C(C1)N=NN2c1cc(C(F)(F)F)cc(C(F)(F)F)c1 (configuration not stated)	8
Cc1ccc(-c2nc(C)c(CCNC(=O)C(=O)Nc3ccc4c(c3)OCCO4)s2)cc1	-38
COCCN1CCOCC12CCN(c1cnccn1)CC2	6
NCC1Cc2cc(-c3ccc(Cn4ccnc4)cc3)cc(F)c2O1 (configuration not stated)	-40
COc1ccc(-c2nc(Cn3nnc(-c4nc(-c5cccc(C(F)(F)F)c5)no4)c3C)c(C)o2)cc1	1
COCCCN1CCc2nc(SCc3nc(-c4ccccc4OC)oc3C)[nH]c(=O)c2C1	-11
CC(c1cc2ccccc2s1)N(O)C(N)=O (configuration not stated)	-68
O=C(Nc1ccc(-c2nc(-c3ccccc3)co2)cc1)Nc1ccccc1Cl	38
CC1(C)C(=O)C=C[C@@]2(C)C1C=C[C@]1(C)C2CC[C@@]2(C)[C@H](c3ccoc3)OC(=O)[C@H]3O[C@]321 (some centres not stated)	-86*
Cc1c(Cl)cccc1NC(=O)CN1C(=O)CCc2cc(S(=O)(=O)N3CCCCC3)ccc21	-11
Cc1ccc(C)c(NCc2n[nH]c(=S)n2-c2ccccc2)c1	5
Nc1nc(CCC(=O)N2CCOC(CC3CCCCC3)C2)cs1 (configuration not stated)	4
COc1ccc(-c2nnc(-c3nc(NCCCc4ccccc4)c4ccccc4n3)o2)cc1	159
O=C(NCCc1csc(-c2ccc(F)cc2)n1)c1ccccc1F	-70
C[C@@H]1CN([C@H](C)CO)C(=O)c2ccccc2-c2ccccc2CO[C@H]1CN(C)C(=O)Nc1cccc(C(F)(F)F)c1	-37
COc1ccc2cc(-c3cc(-c4cc(Cl)cc(Cl)c4)nn3[C@@H](C)c3ccc(C(=O)NCCC(=O)O)cc3)ccc2c1	-73*
SMILES	Tgondii IFNg
Cc1oc(-c2ccc(Cl)cc2)nc1CSc1nc2c(=O)[nH]cnc2n1-c1ccccc1	-27
CCOC(=O)C1CN(Cc2nccs2)Cc2ncn(CC)c21 (configuration not stated)	8
Clc1ccc(CO/N=C(\Cn2ccnc2)c2ccc(Cl)cc2Cl)c(Cl)c1	-83*!
Cc1ccsc1CN(C)Cc1ccc(C(=O)Nc2cnn(C)c2)cc1	-84*
O=C(O)C1CC(=O)N(CC2CCCO2)C1 (configuration not stated)	-2
Cc1cc(C(=O)Nc2ccc(N3CCOCC3)cc2)nn1C	219
Cc1nnnn1-c1ccc(C(=O)N(C)Cc2ccccc2N2CCOCC2)cc1	9
COc1cc(NC(=O)c2cncc(NS(=O)(=O)c3ccc(Br)cc3)c2)cc(OC)c1	-26
COCC(=O)N1CCc2ncnc(C3CCOC3)c2CC1 (configuration not stated)	i
O=C(c1cc2cccnc2n(Cc2ccc(F)cc2)c1=O)N(Cc1ccccc1)c1ccccc1	-29
CN(C)[C@@H]1CCN(CC2CCOCC2)[C@@H]1Cc1ccncc1	2
c1ccc(-n2nnnc2CSc2nc3ccccc3[nH]2)cc1	-1
CCn1cc(CN2CCN(C(=O)c3cc4c(F)cccc4[nH]3)CC2)c(C)n1	-108*
COc1cccc(S(=O)(=O)Nc2ccc3c(c2)C(=O)N(C)C[C@@H](OC)[C@H](C)CN(Cc2ccccc2F)[C@H](C)CO3)c1	-97*
CC(C)n1nnc(CC(=O)Nc2ncc(Cc3cccc(Cl)c3Cl)s2)n1	-45
Cc1nnsc1C(=O)OCCN(C)c1ccc(C#N)cn1	-4
Cc1cnc(N2CCc3cc(C(=O)N(C)C)c(NCC4CC4)nc3CC2)nc1	2
CC(C)CC(O)C(=O)N1CCn2nc(C(=O)Nc3ccccc3)cc2C1 (configuration not stated)	-2
C=CC(=O)Nc1cccc(OC)c1	17
CC(=O)Nc1ccc(-c2nc(Cn3cc(C)cn3)c(C)o2)cc1	64
Cc1nc(CC(=O)N2CCCC(N(C)S(=O)(=O)Cc3ccccc3)CC2)cs1 (configuration not stated)	44
CCCCCOC(=O)Nc1ccc(S(=O)(=O)Nc2ccc(Br)cc2)cc1	-87*
CCOC(C)c1n[nH]c(=O)n1Cc1cccs1 (configuration not stated)	1
CN(Cc1ccoc1)C(=O)C1CCCN(C2CCN(C(=O)C3CC3)CC2)C1 (configuration not stated)	8
CO[C@H]1CCN(C(=O)c2cccs2)[C@H]1Cc1ccccc1	18
SMILES	Tgondii IFNg
O=C(c1cccc(Cl)c1)N1CCC2(CC1)Nc1ccc(Cl)cc1-n1cccc12	39
OCc1ccc(CN2CCC(c3cc(-c4ccccc4Cl)n[nH]3)CC2)o1	-4
CCCCC(=O)Nc1cccc(C(=O)N(CC)C2CCOC(C)(C)C2)c1 (configuration not stated)	0
CCC(=O)c1cn(S(=O)(=O)c2ccc(C)cc2)c2ccccc12	-101*
C[C@H](CCC(=O)O)[C@H]1CC[C@H]2[C@@H]3[C@@H](O)C[C@@H]4C[C@H](O)CC[C@]4(C)[C@H]3CC[C@]12C	11
CC1=CC(C)(C)N=C(Nc2nc(C)c3cc(C)cc(C)c3n2)N1	-99*
COc1ccc(CCNC(=O)c2cncc(NS(=O)(=O)c3ccc(NC(C)=O)cc3)c2)cc1OC	22
COc1ccc(C(=O)N2CCC(c3nc(C(=O)N4CCCC4)c(C)o3)CC2)cc1OC	41
CO[C@@H]1CN(C)C(=O)c2cc(NC(C)=O)ccc2OC[C@H](C)N(Cc2ccncc2)C[C@H]1C	-66
FC(F)(F)c1cccc(NC(=S)Nc2ccccn2)c1	-113*
CC(C)[C@H]1c2ccc(F)cc2CC[C@@]1(CCN(C)CCCc1nc2ccccc2[nH]1)OC(=O)C1CC1	-86*
Clc1cncc(Cl)c1CN1CCC(OCc2cccnc2)CC1	7
C[C@H]1[C@H](C)CC[C@]2(C(=O)O)CC[C@]3(C)C(=CC[C@@H]4[C@@]5(C)CC[C@H](O)C(C)(C)[C@@H]5CC[C@]43C)[C@H]12	-79*
CCN1c2cc(C)ccc2-n2cccc2C12CCN(C(=O)Nc1ccc(OC)c(OC)c1)CC2	-31
Cc1cc(C)cc(NC(=O)CN2CCC3(CC2)N=C(c2cccc(C)c2)C(=O)N3)c1	-34
CN(C)CCN1C(=O)c2cccc3cc(NC(N)=O)cc(c23)C1=O	-32
CNC(=O)CC(C)N(C)Cc1ccc2c(C)cc(=O)oc2c1 (configuration not stated)	2
c1cnc2c(c1)ccc1cccnc12	-96*
CC12CCC3c4ccc(OC(=O)c5ccccc5)cc4CCC3C1CCC2O (configuration not stated)	-53
CS(=O)(=O)N1CCOCC2(CCC(Cn3cccn3)O2)C1 (configuration not stated)	4
CCc1ccc(CNC(=O)c2c(O)c3cccnc3n(-c3cccc(OC)c3)c2=O)cc1	-14
O=c1[nH]cnc2c1ncn2[C@H]1CC[C@@H](CO)O1	9
CC(C)c1nccc([C@H]2C[C@H]3CCN(c4ncc(F)cn4)C[C@@H]3O2)n1	-14

Bioassay records from PubChem BioAssay.
